In PubChem BioAssay (NCATS):
Results filed as inconclusive are left out. Active and inactive are the calls of the source. Calls follow the shape of the dose curve; as a rule, active = well fitted curve in the direction sought with a large enough effect; inconclusive = small, poorly fitted or top-dose-only effect, or another doubt; inactive = no such curve, though single readings can be large; an effect the other way counts as inactive or inconclusive.

Legend:
HEK293 = experiment: Cytotoxic Profiling of Annotated Libraries Using Quantitative High-Throughput Screening (AID 1296008); settings: Five cell lines viability, CellTiter-Glo ATP luminescence, 48-72 h; max response: hits give low values; also: nearly all actives have a fitted effect of over 60% in size
Outline: (§1)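 Compounds were pin-transferred onto cells and incubated 48 or 72 hr at 37 degree Celsius, 95% humidity. CellTiter-Glo was added, plates sat 10 min at room temperature, then ATP-coupled luminescence was imaged as the viability read-out.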

HaCat = experiment: as above; settings: Five cell lines viability, CellTiter-Glo ATP luminescence, 48-72 h; max response: hits give low values
Outline: as §1

KB-3-1 = experiment: as above; settings: Five cell lines viability, CellTiter-Glo ATP luminescence, 48-72 h; max response: hits give low values
Outline: as §1

NIH3T3 = experiment: as above; settings: Five cell lines viability, CellTiter-Glo ATP luminescence, 48-72 h; max response: hits give low values
Outline: as §1

C33A = experiment: Primary qHTS to identify gynecologic anti-cancer compounds using libraries of approved drugs and bioactive compounds (AID 1345084); settings: Gynecologic cancer cell panel viability, ATPlite luminescence, 48 h; series mostly up to 57.5 µM; also: nearly all actives have a fitted effect of over 55% in size
Outline: (§2)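 Cytotoxicity screen measuring ATP content by luciferase luminescence. Each compound is applied at five concentrations for 48 h at 37 C with 5% CO2.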

CAOV3 = experiment: as above; settings: Gynecologic cancer cell panel viability, ATPlite luminescence, 48 h; series mostly up to 57.5 µM
Outline: as §2

CASKI = experiment: as above; settings: Gynecologic cancer cell panel viability, ATPlite luminescence, 48 h; series mostly up to 57.5 µM
Outline: as §2

Es-2 = experiment: as above; settings: Gynecologic cancer cell panel viability, ATPlite luminescence, 48 h; series mostly up to 57.5 µM
Outline: as §2

HeLa = experiment: as above; settings: Gynecologic cancer cell panel viability, ATPlite luminescence, 48 h; series mostly up to 57.5 µM
Outline: as §2

Hek293T = experiment: as above; settings: Gynecologic cancer cell panel viability, ATPlite luminescence, 48 h, control line for the selectivity index; series mostly up to 57.5 µM
Outline: as §2

JEG-3 = experiment: as above; settings: Gynecologic cancer cell panel viability, ATPlite luminescence, 48 h; series mostly up to 57.5 µM
Outline: as §2
% is scaled to controls: 0 for no effect and ±100 for the full control effect.

COC1C(=O)CCC2(CO2)C1(O)C1(C)OC1CC=C(C)C (configuration not stated)
inactive: max response (HEK293) -34.7% | max response (HaCat) -2.7% | max response (KB-3-1) 6.79% | max response (NIH3T3) -14.1% | Potency (C33A) | Potency (CAOV3) | Potency (CASKI) | Potency (Es-2) | Potency (HeLa) | Potency (Hek293T) | Potency (JEG-3)

C/C=C1\[C@H](O[C@@H]2O[C@H](CO)[C@@H](O)[C@H](O)[C@H]2O)OC=C(C(=O)OC)[C@H]1CC(=O)OC[C@H]1O[C@@H](OCCc2ccc(O)cc2)[C@H](O)[C@@H](O)[C@@H]1O
inactive: max response (HEK293) 0.429% | max response (HaCat) -4.08% | max response (KB-3-1) 1.44% | max response (NIH3T3) -11.8% | Potency (C33A) | Potency (CAOV3) | Potency (CASKI) | Potency (Es-2) | Potency (HeLa) | Potency (Hek293T) | Potency (JEG-3)

CC[C@H](NC(=O)[C@H](CS(=O)(=O)CC1CC1)N[C@@H](c1ccc(F)cc1)C(F)(F)F)C(=O)C(=O)NC1CC1
inactive: max response (HEK293) -20.2% | max response (HaCat) -1.21% | max response (KB-3-1) 3.82% | max response (NIH3T3) -16% | Potency (C33A) | Potency (CAOV3) | Potency (CASKI) | Potency (Es-2) | Potency (HeLa) | Potency (Hek293T) | Potency (JEG-3)

CC(=O)O[C@]1(C(C)=O)CC[C@H]2[C@@H]3C[C@H](C)C4=CC(=O)C=C[C@]4(C)[C@@]3(F)[C@@H](O)C[C@@]21C
inactive: max response (HEK293) -1.51% | max response (HaCat) 3.64% | outcome (KB-3-1) | max response (NIH3T3) 3.11% | Potency (C33A) | Potency (CAOV3) | Potency (CASKI) | Potency (Es-2) | Potency (HeLa) | Potency (Hek293T) | Potency (JEG-3)

CC1=CC(=O)CC(C)(C)C1CCC(C)O[C@@H]1O[C@H](CO[C@@H]2OC[C@@H](O)[C@H](O)[C@H]2O)[C@@H](O)[C@H](O)[C@H]1O (some centres not stated)
inactive: max response (HEK293) -8.79% | max response (HaCat) 4.17% | max response (KB-3-1) 1.12% | max response (NIH3T3) 3.34% | Potency (C33A) | Potency (CAOV3) | Potency (CASKI) | Potency (Es-2) | Potency (HeLa) | Potency (Hek293T) | Potency (JEG-3)

C=C(C(=O)O)C1CC2=C(C)CCCC2(C)C[C@@H]1O (some centres not stated)
inactive: max response (HEK293) -3% | max response (HaCat) 0.301% | outcome (KB-3-1) | max response (NIH3T3) 4.2% | Potency (C33A) | Potency (CAOV3) | Potency (CASKI) | Potency (Es-2) | Potency (HeLa) | Potency (Hek293T) | Potency (JEG-3)

CC1(C)C=CN2C(=O)C3=CCCN3C(=O)[C@@H]2C[C@@]12Nc1ccccc1C2=O
inactive: max response (HEK293) -9.52% | max response (HaCat) -4.92% | outcome (KB-3-1) | max response (NIH3T3) -3.89% | Potency (C33A) | Potency (CAOV3) | Potency (CASKI) | Potency (Es-2) | Potency (HeLa) | Potency (Hek293T) | Potency (JEG-3)

CC1=C(CCC(C)O[C@@H]2O[C@H](CO)[C@@H](O)[C@H](O)[C@H]2O)C(C)(C)CCC1=O (some centres not stated)
inactive: max response (HEK293) 4.11% | max response (HaCat) -0.525% | max response (KB-3-1) 8.72% | max response (NIH3T3) -15.3% | Potency (C33A) | Potency (CAOV3) | Potency (CASKI) | Potency (Es-2) | Potency (HeLa) | Potency (Hek293T) | Potency (JEG-3)

CC1CCC23COC(=O)C2=CC(O)CC3C1(C)CCC1=CC(O)OC1=O (configuration not stated)
inactive: max response (HEK293) 1.91% | max response (HaCat) -7.3% | outcome (KB-3-1) | max response (NIH3T3) 0.229% | Potency (C33A) | Potency (CAOV3) | Potency (CASKI) | Potency (Es-2) | Potency (HeLa) | Potency (Hek293T) | Potency (JEG-3)

C=CC(C)(CC/C=C(\C)C(=O)OC)OC1OC(COC(=O)CC(C)(O)CC(=O)O)C(OC2OC(CO)C(O)C(O)C2O)C(O)C1O (configuration not stated)
inactive: max response (HEK293) -1.61% | max response (HaCat) -0.66% | outcome (KB-3-1) | max response (NIH3T3) 2.15% | Potency (C33A) | Potency (CAOV3) | Potency (CASKI) | Potency (Es-2) | Potency (HeLa) | Potency (Hek293T) | Potency (JEG-3)

CC(=O)O[C@@H](CO[C@@H]1O[C@H](CO)[C@H](O)[C@H](O)[C@H]1O)[C@]1(C)C=C2CC[C@@H]3C(C)(C)[C@@H](O)CC[C@@]3(C)[C@@H]2CC1
inactive: max response (HEK293) -1.31% | max response (HaCat) 2.2% | max response (KB-3-1) 2.92% | max response (NIH3T3) 4.41% | Potency (C33A) | Potency (CAOV3) | Potency (CASKI) | Potency (Es-2) | Potency (HeLa) | Potency (Hek293T) | Potency (JEG-3)

Cc1cc(Cl)ccc1COc1ccnn1-c1cc(C(=O)O)ccn1
inactive: max response (HEK293) -13.3% | max response (HaCat) -5.14% | outcome (KB-3-1) | max response (NIH3T3) 0.276% | Potency (C33A) | Potency (CAOV3) | Potency (CASKI) | Potency (Es-2) | Potency (HeLa) | Potency (Hek293T) | Potency (JEG-3)
